Assay results: the supplement of paper PMC8728848
Many of the other results were omitted from the sample, so the strongest signals are more common in it than they were.

Tests used:
Assay in all cases: glycan array binding signal (z-score within array); higher = stronger binding
Details in all cases: glycan notation: IUPAC condensed, linker removed
[1] = molecular target: Fuc(a1-2)Gal(b1-4)GlcNAc(b1-3)Gal(b1-4)GlcNAc(b1-2)Man(a1-3)[Fuc(a1-2)Gal(b1-4)GlcNAc(b1-3)Gal(b1-4)GlcNAc(b1-2)Man(a1-6)]Man(b1-4)GlcNAc(b1-4)GlcNAc
Method in brief: (§1)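 Negative Z-scores can be read as non-binding. The Z-score is calculated within each array and then averaged across arrays of one protein sequence at different concentrations or buffers and across linkers. Arrays, 3228 in all, were curated from the Consortium for Functional Glycomics database and kept only where the protein sequence was available.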

[2] = molecular target: Fuc(a1-2)Gal3S(b1-4)GlcNAc
Method in brief: as §1

[3] = molecular target: Fuc(a1-2)[Gal(a1-3)]Gal(b1-3)GlcNAc(b1-6)GalNAc
Method in brief: as §1

[4] = molecular target: Fuc(a1-2)[GalNAc(a1-3)]Gal(b1-3)GlcNAc(b1-3)GalNAc
Method in brief: as §1

[5] = molecular target: Fuc(a1-2)[GalNAc(a1-3)]Gal(b1-4)GlcNAc(b1-2)Man(a1-3)[Fuc(a1-2)[GalNAc(a1-3)]Gal(b1-4)GlcNAc(b1-2)Man(a1-6)]Man(b1-4)GlcNAc(b1-4)GlcNAc
Method in brief: as §1

[6] = molecular target: Fuc(a1-2)[GalNAc(a1-3)]Gal(b1-4)GlcNAc(b1-3)GalNAc
Method in brief: as §1

[7] = molecular target: Fuc(a1-3)[Gal(b1-4)]Glc6S
Method in brief: as §1

[8] = molecular target: Fuc(a1-3)[Gal(b1-4)]GlcNAc(b1-2)Man
Method in brief: as §1

[9] = molecular target: Fuc(a1-3)[Gal(b1-4)]GlcNAc(b1-6)GalNAc
Method in brief: as §1

[10] = molecular target: Gal(a1-4)Gal(b1-4)GlcNAc(b1-2)Man(a1-3)[Gal(a1-4)Gal(b1-4)GlcNAc(b1-2)Man(a1-6)]Man(b1-4)GlcNAc(b1-4)GlcNAc
Method in brief: as §1

[11] = molecular target: Gal(a1-4)Gal(b1-4)GlcNAc(b1-3)Gal(b1-4)Glc
Method in brief: as §1

Gal(b1-3)GalNAc = molecular target: Gal(b1-3)GalNAc
Method in brief: as §1

[12] = molecular target: Gal(b1-3)GalNAc(b1-4)Gal(b1-4)Glc
Method in brief: as §1

[13] = molecular target: Gal(b1-3)GlcNAc(b1-3)Gal(b1-3)GlcNAc
Method in brief: as §1

[14] = molecular target: Gal(b1-3)[Fuc(a1-4)]GlcNAc
Method in brief: as §1

[15] = molecular target: Gal(b1-4)GlcNAc(b1-2)Man(a1-3)[Gal(b1-4)GlcNAc(b1-2)Man(a1-6)][GlcNAc(b1-4)]Man(b1-4)GlcNAc(b1-4)[Fuc(a1-6)]GlcNAc
Method in brief: as §1

[16] = molecular target: Gal(b1-4)GlcNAc(b1-2)[Gal(b1-4)GlcNAc(b1-4)]Man(a1-3)[Gal(b1-4)GlcNAc(b1-2)Man(a1-6)]Man(b1-4)GlcNAc(b1-4)GlcNAc
Method in brief: as §1

[17] = molecular target: Gal(b1-4)GlcNAc(b1-2)[Gal(b1-4)GlcNAc(b1-6)]Man(a1-6)[GlcNAc(b1-4)][Gal(b1-4)GlcNAc(b1-2)[Gal(b1-4)GlcNAc(b1-4)]Man(a1-3)]Man(b1-4)GlcNAc(b1-4)[Fuc(a1-6)]GlcNAc
Method in brief: as §1

[18] = molecular target: Gal(b1-4)GlcNAc(b1-3)Gal(b1-4)GlcNAc(b1-3)Gal(b1-4)GlcNAc(b1-3)Gal(b1-4)GlcNAc(b1-3)Gal(b1-4)GlcNAc(b1-2)Man(a1-3)[Gal(b1-4)GlcNAc(b1-3)Gal(b1-4)GlcNAc(b1-3)Gal(b1-4)GlcNAc(b1-3)Gal(b1-4)GlcNAc(b1-3)Gal(b1-4)GlcNAc(b1-2)Man(a1-6)]Man(b1-4)GlcNAc(b1-4)GlcNAc
Method in brief: as §1

Gal(b1-6)Gal = molecular target: Gal(b1-6)Gal
Method in brief: as §1

Gal3S(b1-3)GlcNAc = molecular target: Gal3S(b1-3)GlcNAc
Method in brief: as §1

[19] = molecular target: Gal3S(b1-4)[Fuc(a1-3)]GlcNAc6S
Method in brief: as §1

Gal6S(b1-4)Glc6S = molecular target: Gal6S(b1-4)Glc6S
Method in brief: as §1

Gal6S(b1-4)GlcNAc = molecular target: Gal6S(b1-4)GlcNAc
Method in brief: as §1

[20] = molecular target: GlcNAc(b1-2)Man(a1-3)[GlcNAc(b1-4)][GlcNAc(b1-2)Man(a1-6)]Man(b1-4)GlcNAc(b1-4)[Fuc(a1-6)]GlcNAc
Method in brief: as §1

[21] = molecular target: GlcNAc(b1-3)Gal(b1-4)GlcNAc(b1-3)Gal(b1-4)GlcNAc(b1-3)Gal(b1-4)GlcNAc(b1-2)[GlcNAc(b1-3)Gal(b1-4)GlcNAc(b1-3)Gal(b1-4)GlcNAc(b1-3)Gal(b1-4)GlcNAc(b1-6)]Man(a1-6)[GlcNAc(b1-3)Gal(b1-4)GlcNAc(b1-3)Gal(b1-4)GlcNAc(b1-3)Gal(b1-4)GlcNAc(b1-2)Man(a1-3)]Man(b1-4)GlcNAc(b1-4)[Fuc(a1-6)]GlcNAc
Method in brief: as §1

[22] = molecular target: GlcNAc(b1-3)Gal(b1-4)GlcNAc(b1-3)Gal(b1-4)GlcNAc(b1-3)Gal(b1-4)GlcNAc(b1-3)Gal(b1-4)GlcNAc(b1-2)Man(a1-3)[GlcNAc(b1-3)Gal(b1-4)GlcNAc(b1-3)Gal(b1-4)GlcNAc(b1-3)Gal(b1-4)GlcNAc(b1-3)Gal(b1-4)GlcNAc(b1-2)Man(a1-6)]Man(b1-4)GlcNAc(b1-4)GlcNAc
Method in brief: as §1

[23] = molecular target: GlcNAc(b1-3)Gal(b1-4)GlcNAc(b1-3)Gal(b1-4)GlcNAc(b1-3)Gal(b1-4)GlcNAc(b1-3)Gal(b1-4)GlcNAc(b1-2)[GlcNAc(b1-3)Gal(b1-4)GlcNAc(b1-3)Gal(b1-4)GlcNAc(b1-3)Gal(b1-4)GlcNAc(b1-3)Gal(b1-4)GlcNAc(b1-6)]Man(a1-6)[GlcNAc(b1-3)Gal(b1-4)GlcNAc(b1-3)Gal(b1-4)GlcNAc(b1-3)Gal(b1-4)GlcNAc(b1-3)Gal(b1-4)GlcNAc(b1-2)Man(a1-3)]Man(b1-4)GlcNAc(b1-4)[Fuc(a1-6)]GlcNAc
Method in brief: as §1

[24] = molecular target: Man(a1-2)Man(a1-2)Man(a1-6)[Man(a1-3)]Man
Method in brief: as §1

[25] = molecular target: Man(a1-2)Man(a1-6)[Man(a1-3)]Man(a1-6)[Man(a1-2)Man(a1-2)Man(a1-3)]Man(b1-4)GlcNAc(b1-4)GlcNAc
Method in brief: as §1

[26] = molecular target: Man(a1-3)[Man(a1-6)]Man(a1-6)[Man(a1-3)]Man
Method in brief: as §1

Man(a1-6)Man = molecular target: Man(a1-6)Man
Method in brief: as §1

[27] = molecular target: Neu5Ac(a2-3)Gal(b1-4)GlcNAc(b1-3)Gal(b1-4)GlcNAc(b1-3)GalNAc
Method in brief: as §1

[28] = molecular target: Neu5Ac(a2-3)Gal(b1-4)GlcNAc(b1-3)Gal(b1-4)GlcNAc(b1-6)[Gal(b1-3)]GalNAc
Method in brief: as §1

[29] = molecular target: Neu5Ac(a2-3)Gal(b1-4)[Fuc(a1-3)]GlcNAc
Method in brief: as §1

[30] = molecular target: Neu5Ac(a2-3)Gal6S(b1-4)[Fuc(a1-3)]GlcNAc
Method in brief: as §1

[31] = molecular target: Neu5Ac(a2-6)Gal(b1-4)GlcNAc(b1-2)Man(a1-3)Man(b1-4)GlcNAc(b1-4)GlcNAc
Method in brief: as §1

[32] = molecular target: Neu5Ac(a2-6)Gal(b1-4)GlcNAc(b1-3)Gal(b1-4)GlcNAc(b1-6)[Gal(b1-3)]GalNAc
Method in brief: as §1

[33] = molecular target: Neu5Ac(a2-8)Neu5Ac(a2-3)[GalNAc(b1-4)]Gal(b1-4)Glc
Method in brief: as §1

[34] = molecular target: Neu5Ac(a2-8)Neu5Ac(a2-8)Neu5Ac(a2-3)Gal(b1-4)Glc
Method in brief: as §1

[35] = molecular target: Neu5Ac(b2-6)Gal(b1-4)GlcNAc
Method in brief: as §1

[36] = molecular target: Neu5Gc(a2-8)Neu5Gc(a2-3)Gal(b1-4)GlcNAc
Method in brief: as §1

B1: Pwp3 (Candida glabrata) (protein)
chain: MGSSHHHHHHSSGLVPRGSHMASKNPVDFTTVCQFPDNFSKKPGFLATTARLGLWITGNSYKELLNYPGTFTLTTQQASTTTPNIQLRGTDLFTTIYGLTVYPLYLLVELQGYFVPTQSGMYTFSLTGSDDAAIIFIGNPSTFPCDAFKTWPQATANDITVTDSINPSRTLYMVKGVAYPLRIAYYNGLGNGVLNAAFTDPSGTKRTDWNGYIWQYDQCSTCTYK
- glycan array binding signal (z-score) [1]: -0.363
- glycan array binding signal (z-score) [2]: -0.232
- glycan array binding signal (z-score) [3]: 4.02
- glycan array binding signal (z-score) [4]: -0.434
- glycan array binding signal (z-score) [5]: 3.9
- glycan array binding signal (z-score) [6]: 3.75
- glycan array binding signal (z-score) [7]: 5.3
- glycan array binding signal (z-score) [8]: -0.319
- glycan array binding signal (z-score) [9]: -0.516
- glycan array binding signal (z-score) [10]: -0.343
- glycan array binding signal (z-score) [11]: -0.304
- glycan array binding signal (z-score) (Gal(b1-3)GalNAc): -0.038
- glycan array binding signal (z-score) [12]: 4.7
- glycan array binding signal (z-score) [13]: 0.247
- glycan array binding signal (z-score) [14]: -0.246
- glycan array binding signal (z-score) [15]: -0.02
- glycan array binding signal (z-score) [16]: -1.19
- glycan array binding signal (z-score) [17]: -0.123
- glycan array binding signal (z-score) [18]: 3.73
- glycan array binding signal (z-score) (Gal(b1-6)Gal): -0.446
- glycan array binding signal (z-score) (Gal3S(b1-3)GlcNAc): -0.36
- glycan array binding signal (z-score) [19]: -0.535
- glycan array binding signal (z-score) (Gal6S(b1-4)Glc6S): 6.29
- glycan array binding signal (z-score) (Gal6S(b1-4)GlcNAc): 0.319
- glycan array binding signal (z-score) [20]: -0.195
- glycan array binding signal (z-score) [21]: 1.66
- glycan array binding signal (z-score) [22]: -0.439
- glycan array binding signal (z-score) [23]: 4.05
- glycan array binding signal (z-score) [24]: -0.335
- glycan array binding signal (z-score) [25]: -0.066
- glycan array binding signal (z-score) [26]: 4.4
- glycan array binding signal (z-score) (Man(a1-6)Man): -0.259
- glycan array binding signal (z-score) [27]: -0.424
- glycan array binding signal (z-score) [28]: 2.29
- glycan array binding signal (z-score) [29]: 0.139
- glycan array binding signal (z-score) [30]: -0.332
- glycan array binding signal (z-score) [31]: -0.617
- glycan array binding signal (z-score) [32]: 0.018
- glycan array binding signal (z-score) [33]: 4.12
- glycan array binding signal (z-score) [34]: -1.21
- glycan array binding signal (z-score) [35]: 0.194
- glycan array binding signal (z-score) [36]: 0.001
